In PubChem BioAssay AID624167 (Sanford-Burnham Center for Chemical Genomics, 2012) one finds inhibition data, which are given here for 16 molecules.

Broadly, the inhibition is the relative decrease from the control value, in per cent.

This assay is described as follows: inhibition of PEG-3 promoter-driven reporter – cell-based, HeLa, luciferase, CREF/GAPDH counter-screen panel, dose response (AID 624167). As to conditions: CREF/GAPDH counter-screens; run 1, dose range 1, at 100 µM (top of the series).
`C=C1CC2(OC1=O)c1ccccc1CCc1ccccc12`: the inhibition amounted to 100%.
In the case of `CCCC(=O)NC(c1ccc(C(C)C)cc1)c1ccc2cccnc2c1O` (stereo unspecified) it was 54.3%; in that of `COc1ccc(C(NC(C)=O)c2ccc3cccnc3c2O)c(OC)c1` (stereo unspecified), -5.47%; in that of `CC1CC(C)C(=O)C(C(CC2CC(=O)NC(=O)C2)OC(=O)CC(=O)c2ccccc2)C1` (stereo unspecified), 88.4%.
For `CC(=O)NC(c1ccc(Cl)cc1Cl)c1ccc2cccnc2c1O` (stereo unspecified), the inhibition is 55.7%.
`O=C(CCSc1nc2ccccc2s1)N/N=C/c1c(O)ccc2ccccc12`: the inhibition is -10.4%.
In the case of `COc1cccc(OC)c1C(=O)Nc1cc(C)nn1-c1nc2ccccc2[nH]1` it was 50.8%.
In the case of `CN(C)c1c([N+](=O)[O-])cc(N2C(=O)C=CC2=O)cc1[N+](=O)[O-]` it was 98.9%.
In the case of `Cc1ccc(NC(=S)NC(=O)c2ccc(F)cc2)cc1S(=O)(=O)Nc1ccccc1Cl` it was 70.9%; in that of `CC(C)CCCCCCCCCCCCC(=O)NCC(=O)NC1C(O)C(O)C(Nc2ncnc3nc[nH]c23)OC1C(O)CO` (stereo unspecified), 94.6%; in that of `COC(=O)C1C=CC(OC2OC(COC(C)=O)C(OC(C)=O)C(OC(C)=O)C2OC(C)=O)n2c(=O)n(-c3ccccc3)c(=O)n21` (stereo unspecified), 94.9%.
On to `Cc1cc(C)c(C)c(S(=O)(=O)N2CCN(C(=O)c3cc(=O)[nH]c4ccccc34)CC2)c1C`, for which the inhibition was found to be 71.8%.
In the case of `C/C(=N\NC(=O)c1cc(C2CC2)nc2ccccc12)c1ccc(O)cc1O` it was 22.7%.
In the case of `O=C(O)c1ccc(N/N=C/c2ccc3nccnc3c2)cc1` it was 99%; in that of `O=C(CNc1ccccc1)N/N=C/c1c(O)ccc2ccccc12`, 57%; in that of `NC(C(=O)O)C1ON=C(Cl)C1O` (stereo unspecified), 67%.
